USP17 inh: inhibitors of human USP17 deubiquitinase. A8MUK1. purified USP17, Ub-rhodamine cleavage fluorescence, 3 h. inhibition, % at 50 µM. 6.5% of 47,000 active. AID 1645855
Target sequence (A8MUK1 whole entry, looked up): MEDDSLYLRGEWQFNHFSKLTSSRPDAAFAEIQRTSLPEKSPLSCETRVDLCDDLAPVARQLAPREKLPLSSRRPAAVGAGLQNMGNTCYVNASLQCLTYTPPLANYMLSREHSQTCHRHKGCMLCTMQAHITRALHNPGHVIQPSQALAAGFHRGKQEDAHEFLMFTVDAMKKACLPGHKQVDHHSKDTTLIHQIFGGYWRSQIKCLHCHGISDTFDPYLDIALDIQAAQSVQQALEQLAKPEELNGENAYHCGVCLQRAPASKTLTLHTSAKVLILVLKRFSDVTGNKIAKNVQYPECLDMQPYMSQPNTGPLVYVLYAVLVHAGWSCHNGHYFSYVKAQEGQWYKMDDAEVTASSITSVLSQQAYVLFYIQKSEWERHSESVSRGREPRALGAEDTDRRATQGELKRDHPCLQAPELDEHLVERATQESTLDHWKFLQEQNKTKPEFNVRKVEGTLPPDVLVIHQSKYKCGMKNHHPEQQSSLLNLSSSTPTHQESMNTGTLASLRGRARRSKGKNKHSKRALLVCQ
USP30 inh: inhibitors of human USP30 deubiquitinase; AID 1645860; purified USP30, Ub-rhodamine cleavage fluorescence; 5.3% of 47,000 active; inhibition, % at 25 µM
* = called active by the depositor; i = inactive; / = not tested or not shown. In the library only some 9.6% were active in any assay of this set; here they are far more common. No stated cut-off is given here; in the data, active means inhibition above about 30%; inactive means the rest.

SMILES	USP17 inh	USP30 inh
CCc1ccc(OCC(=O)NCc2csc(-c3ccc(OC)cc3)n2)cc1	-14.1	-3.5
c1ccc(Cn2cc(-c3noc(-c4cccnc4)n3)nn2)cc1	6.8	17.2
O=C(COC(=O)c1ccccc1OCc1ccccc1)Nc1ccc(Cl)cc1	21.0	34.4*
COc1ccc(NC(=O)COc2cc(C)nc(-c3ccc(C)cc3)n2)c(OC)c1	62.9*	57.5*
O=C(Nc1cccc(F)c1)N1Cc2cccn2-c2ccccc21	2.0	12.6
Cc1ccc(C)c(N(C)C(=O)c2nn(C)c3c2CSc2ccccc2-3)c1	/	39.2*
COc1ccccc1CNC(=O)c1ccccc1-c1ccccc1	0.1	-17.9
Cc1cccc2c1N(CC(=O)N1CCCCC1)C(=O)C1CCCN1C2=O (stereo not drawn)	9.8	/
COc1cccc(C(=O)[C@@H]2[C@H](C(=O)OC(c3ccccc3)c3ccccc3)N3c4ccccc4C=CC3[C@@]23C(=O)Nc2ccccc23)c1 (stereo partly drawn)	-95.9	i
N#Cc1nc(-c2ccc(Cl)cc2)oc1NCc1ccccc1	-5.7	16.0
Cc1cc(C2CN(C(=O)c3ccc4[nH]c(C)c(C)c4c3)CCO2)ccn1 (stereo not drawn)	-62.3	-191.3
O=C1CCSc2c1cccc2C(=O)N1CCCCCC1	-20.6	-45.0
Cc1ccc(NC(=O)CCc2nc(CSc3nnc(-c4cccc(C)c4)o3)no2)cc1	1.1	29.3
COc1ccc(-c2cc(C(C)=O)c(C)n2CCC(=O)Nc2ccc(C)cn2)cc1	-44.4	-132.2
CC(C)CNC(=O)c1nc2c(s1)CCN(C(=O)Cc1ccccc1)CC2	5.2	17.2
Cc1ccc(Cn2nc(C)cc2C(=O)Nc2cccc(C(F)(F)F)c2)cc1	23.9	27.2
Cc1cc(C)cc(Oc2nc3cc(C)nn3c3ccccc23)c1	-4.9	15.1
Cc1ccccc1OCC(=O)NC1CC(=O)N(C2CC2)C1 (stereo not drawn)	-7.5	-0.4
COc1ccc(-c2nc(CNC(=O)COc3ccc(C)cc3)cs2)cc1	57.3*	11.9
Clc1cccc(-c2noc3ncnc(NCc4ccco4)c23)c1	17.9	36.5*
NC(=O)c1ccccc1NCc1cc(=O)n2cc(Cl)ccc2n1	3.6	-136.8
COc1ccc(CCNC(=O)c2cnn(-c3ccc([N+](=O)[O-])cc3)c2C2CCNCC2)c(OC)c1	-14.8	34.0*
Cn1c(=O)c2c(nc3n(-c4ccccc4F)c(-c4ccccc4)cn23)n(C)c1=O	39.0*	72.4*
COc1ccc(-c2nc3nc(C)c(Cc4ccccc4)c(=O)n3[nH]2)cc1	74.0*	51.2*
COc1cccc(NC(=O)Cn2c(=O)n(CCCC(=O)NCc3ccco3)c(=O)c3ccccc32)c1	44.2*	6.8
SMILES	USP17 inh	USP30 inh
Cc1ccc2cc(CCNC(=O)c3ccccc3Br)c(=O)[nH]c2c1	47.9*	-13.7
CCn1cc(C(=O)NCc2ccccc2)c(=O)c2ccc(C)nc21	3.7	-37.4
O=C(NCCCN1CCC(Cc2ccccc2)CC1)C1CCCN(S(=O)(=O)N2CCOCC2)C1 (stereo not drawn)	5.3	14.6
CCn1cc(C(=O)Nc2ccc3ccccc3c2)c(=O)c2ccc(C)nc21	32.7*	-97.9
Cc1ccc(CNC(=O)c2nc(-c3ccncc3)no2)cc1	0.5	-5.0
CCN(CC)C(=O)Cn1cc(S(=O)(=O)Cc2c(F)cccc2Cl)c2ccccc21	14.3	37.7*
O=C(c1ccccc1)N1CC[C@@H]2CN(Cc3ccncc3)S(=O)(=O)[C@@H]2CC1	8.4	12.1
O=C(c1cccnc1)N1CCCn2nc(-c3ccc(Cl)cc3)cc2C1	13.2	18.1
Cc1cc(C)c2c(n1)SCC(=O)N2CC(=O)Nc1ccccc1F	/	-13.8
COc1cc2c(cc1OC)CN(C(C)c1nc3ccccc3c(=O)[nH]1)CC2 (stereo not drawn)	7.8	14.3
CN(C)c1ncnc2c1ncn2[C@@H]1CC[C@@H](NCc2ccc(F)cc2)[C@@H](O)[C@@H]1O	14.3	25.8
Cc1cc(Cl)ccc1OCC(=O)Nc1ccccc1	13.6	-3.2
COc1cccc(-c2cc(CNC(=O)COc3ccc(F)cc3)no2)c1	2.7	35.2*
CN1[C@@H](CCC(=O)N2CCN(c3ccccn3)CC2)CNC(=O)[C@@H]2[C@H]1CCN2CC(C)(C)C	-4.8	-13.0
CC1(C(=O)NCc2ccccc2)Cn2c(cc3ccccc32)C(=O)N1Cc1cccnc1 (stereo not drawn)	12.2	-30.8
CCOC(=O)CNC(=O)N1CCCCCC1c1cccs1 (stereo not drawn)	-9.0	4.1
O=C(c1ccncc1)N1CCC(c2c[nH]c3ccccc23)(c2c[nH]c3ccccc23)CC1	47.0*	3.6
O=C(NC(Cc1ccccc1)C(=O)Nc1ccccc1F)C1CCCCC1 (stereo not drawn)	5.7	-12.2
COc1ccc(C(=O)Nc2cc(C)c(O)c(-c3nc4ncccc4o3)c2)cc1Cl	18.8	-47.9
CCOC(=O)CCCn1c(-c2ccccc2)cn2c3c(=O)n(C)c(=O)n(C)c3nc12	17.1	28.9
